Screening data from PubChem.
PABP1 MLLE inh: blocks PAM2 peptide binding to the PABP1 MLLE domain. GST-MLLE / FITC-PAM2 fluorescence polarization. hit rate 0.36% among 360,000. inhibition, % at 20 µM; in the data active means inhibition above about 35%, passing the limit was not always enough;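 further: plate controls were DMSO wells with GST-MLLE for no effect and wells lacking GST-MLLE protein for full effect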
eIF4H inh: inhibitors of RNA binding by human eIF4H | inhibition, % at 35 µM | hit rate 0.94% among 290,000 | eIF4H fluorescence polarization binding assay | Q15056 | AID 2012;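 further: calls also rest on retests at 20 µM and on dose response follow-up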
PERK inhibitor: inhibitors of human PERK kinase. CHO PERK-DD fusion, SEAP luminescence translation reporter. hit rate 0.17% among 220,000. Q9NZJ5. AID 1416. inhibition, % at 5.6 µM;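 active means inhibition above the mean inhibition of all tested compounds plus 3 SD, set separately per screening campaign, cut at about 2.9% in these data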;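 further: PERK kinase domain activated by AP20187 dimerizer at 100 nM; 0% = DMSO with dimerizer and 100% = rapamycin at 8.4 µM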
Target sequence (Q9NZJ5 whole entry, looked up, the tested form may be a part): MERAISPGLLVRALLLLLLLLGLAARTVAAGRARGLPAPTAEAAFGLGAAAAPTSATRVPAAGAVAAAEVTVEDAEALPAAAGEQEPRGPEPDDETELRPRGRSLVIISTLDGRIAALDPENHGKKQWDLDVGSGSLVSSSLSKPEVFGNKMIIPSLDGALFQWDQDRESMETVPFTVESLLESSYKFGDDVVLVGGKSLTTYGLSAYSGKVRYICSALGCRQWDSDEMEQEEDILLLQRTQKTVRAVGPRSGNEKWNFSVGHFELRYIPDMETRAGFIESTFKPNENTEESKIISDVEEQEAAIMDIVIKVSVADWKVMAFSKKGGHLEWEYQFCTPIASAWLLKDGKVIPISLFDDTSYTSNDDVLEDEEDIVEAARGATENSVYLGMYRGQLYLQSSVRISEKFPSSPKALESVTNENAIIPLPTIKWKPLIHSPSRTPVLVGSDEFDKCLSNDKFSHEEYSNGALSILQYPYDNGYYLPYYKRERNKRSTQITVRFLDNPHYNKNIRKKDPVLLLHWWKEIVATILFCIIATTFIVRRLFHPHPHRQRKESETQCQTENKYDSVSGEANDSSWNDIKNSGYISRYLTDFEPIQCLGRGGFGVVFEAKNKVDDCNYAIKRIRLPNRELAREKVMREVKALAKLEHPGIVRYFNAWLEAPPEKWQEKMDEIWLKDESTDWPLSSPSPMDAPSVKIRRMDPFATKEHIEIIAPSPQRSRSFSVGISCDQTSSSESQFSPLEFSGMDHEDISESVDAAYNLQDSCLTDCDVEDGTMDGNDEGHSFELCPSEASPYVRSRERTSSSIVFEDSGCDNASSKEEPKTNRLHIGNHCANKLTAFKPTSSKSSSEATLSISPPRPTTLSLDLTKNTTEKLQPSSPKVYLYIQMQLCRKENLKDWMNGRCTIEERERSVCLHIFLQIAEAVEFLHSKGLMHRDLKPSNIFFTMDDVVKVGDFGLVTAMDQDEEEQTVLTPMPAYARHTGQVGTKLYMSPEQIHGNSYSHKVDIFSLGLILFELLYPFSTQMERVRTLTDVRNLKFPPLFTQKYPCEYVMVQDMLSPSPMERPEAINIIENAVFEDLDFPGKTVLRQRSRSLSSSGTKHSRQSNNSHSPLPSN
PABP polyA inh: PABP-poly(A) binding inhibition | P11940 | PABP-poly(A) RNA binding, fluorescence polarization | inhibition, % at 35 µM | hit rate 1% among 290,000 | AID 2014;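 further: calls also rest on retests at 20 µM and on dose response follow-up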
GRK2 inh: blocks RNA aptamer binding to human GRK2. bead flow cytometry, FAM-aptamer displacement from GRK2. inhibition of aptamer binding, % at 10 µM. hit rate 0.59% among 330,000. P25098;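 active means inhibition of aptamer binding above 40%, roughly 3 SD of noise, on plates passing a quality check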;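 further: median bead fluorescence of bound FAM aptamer so fluorescent compounds give negative values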
* = called active by the depositor; ! = a repeat was not active. Only some compounds are listed: those with a hit (about 1.9% of all), similar ones and a draw of the others. Unless noted, how the calls were made is not given here.

`CCCCCCn1c(=O)[nH]c2nc3cc(N)c(C)cc3nc2c1=O` gave PABP1 MLLE inh inactive, eIF4H inh 65, PERK inhibitor 0 and PABP polyA inh 3.5*.
`O=C(Nc1ccc2c(c1)nc1n2CCSC1)c1ccco1` gave PABP1 MLLE inh 12, eIF4H inh 72*, PERK inhibitor 0, PABP polyA inh 2 and GRK2 inh 1.
CC(C)OC(=O)c1c2nc3ccccc3nc2n2c1[nH]c(=O)c1ccccc12 was read as eIF4H inh 53*, PERK inhibitor 0, PABP polyA inh 68* and GRK2 inh 0.
For CCOc1ccccc1OCCCC(=O)NNC(=O)c1cc(C)oc1C the results were PABP1 MLLE inh 10 and GRK2 inh 0.
Screening O=C(NCc1ccncc1)c1ccc(N2CCCC2)c([N+](=O)[O-])c1 returned PABP1 MLLE inh -1, eIF4H inh 105, PERK inhibitor 0, PABP polyA inh 3 and GRK2 inh 0.
For c1ccc(C[n+]2cccc(-c3ccccc3)c2)cc1 the results were PABP1 MLLE inh 4, eIF4H inh -2, PERK inhibitor 1, PABP polyA inh -1 and GRK2 inh 0.
`CCCCCNc1nc(NCCCO)c(C#N)c2c1CN(C)CC2` gave PABP1 MLLE inh 19, eIF4H inh 127, PERK inhibitor 0, PABP polyA inh 120 and GRK2 inh 0.
Cc1ccc(-c2nc3ncccn3c2Nc2ccccc2C)o1 was read as PABP1 MLLE inh -3, eIF4H inh 13, PERK inhibitor 0, PABP polyA inh inconclusive and GRK2 inh 1.
Screening CCCCCOc1ccc(C(=O)NCCC(=O)NCCCC(=O)OCC)cc1 returned PABP1 MLLE inh -2, eIF4H inh 12, PERK inhibitor -2, PABP polyA inh 3 and GRK2 inh 0.
Screening CCOc1ccccc1N1CCN(CC(=O)N(CC(C)C)c2c(N)n(CC(C)C)c(=O)[nH]c2=O)CC1 returned PABP1 MLLE inh -4, eIF4H inh 9.0*, PERK inhibitor 0, PABP polyA inh 51* and GRK2 inh 0.
CC(NC(=O)c1noc2c1CCCC2)c1ccccc1 (stereo not given) was read as PABP1 MLLE inh -7, eIF4H inh -10, PERK inhibitor 0, PABP polyA inh -4 and GRK2 inh 1.
Screening Cc1cc(C)n(CC(=O)NNC(=O)COc2ccc(Br)cc2F)n1 returned PABP1 MLLE inh 101* and GRK2 inh 2.
Screening CCOc1ccc(N2C(=O)CC(Sc3ccccc3C(=O)O)C2=O)c([N+](=O)[O-])c1 (stereo not given) returned PABP1 MLLE inh 40*, eIF4H inh -4, PERK inhibitor 1, PABP polyA inh -5 and GRK2 inh 1.
For Cc1nn2c3ccccc3nc2n(Cc2ccccc2)c1=O the results were PERK inhibitor 3.1*.
Screening COc1ccc([C@@H]2C[C@H]3CN(Cc4ccccc4OC)C(=O)[C@]34CCCN24)cc1C returned PABP1 MLLE inh -23, eIF4H inh 52*, PERK inhibitor 0, PABP polyA inh 17* and GRK2 inh 0.
`O=C(Nc1cccc(S(=O)(=O)NC2=NCCC2)c1)c1cc(-c2ccco2)nc2ccccc12` gave PABP1 MLLE inh -28, eIF4H inh 90*, PERK inhibitor 3.2*, PABP polyA inh 68* and GRK2 inh 0.
For Cc1ccc(N2C(=O)CC(Sc3nccc(C)n3)C2=O)cc1 (stereo not given) the results were PABP1 MLLE inh 22, eIF4H inh 4, PABP polyA inh 3 and GRK2 inh 5.
Screening Cc1ccc(S(=O)(=O)N2CCC(C(=O)N3CCCC(C(F)(F)F)C3)CC2)cc1C (stereo not given) returned PABP1 MLLE inh 6 and GRK2 inh 0.
For Nc1cc2c3c(cccc3c1)C(=O)N(CCN1CCCC1)C2=O the results were PABP1 MLLE inh 74, eIF4H inh 114*, PERK inhibitor 1, PABP polyA inh 77* and GRK2 inh 9.
CN1C(=O)c2ccc(N3CCCC3)cc2C1=O was read as PABP1 MLLE inh 10, eIF4H inh 72*, PERK inhibitor 0, PABP polyA inh 78* and GRK2 inh 0.
`Nc1c(C(=O)C2CC2)sc2nc(-c3cccs3)cc(C(F)(F)F)c12` gave PABP1 MLLE inh inactive, eIF4H inh 94*, PERK inhibitor 1, PABP polyA inh 108 and GRK2 inh 0.
`O=c1/c(=C\c2cccnc2)sc2nc3ccccc3n12` gave PABP1 MLLE inh -27, eIF4H inh -18, PERK inhibitor 1 and PABP polyA inh -2.
For COc1ccc(C(=O)OCC(=O)NC2CCCCCC2)c(OC)c1 the results were PABP1 MLLE inh 5.
`O=C(CN1c2cccc3cccc(c23)S1(=O)=O)Nc1c(F)c(F)c(F)c(F)c1F` gave PABP1 MLLE inh 8 and GRK2 inh 0.
For O=C(CCl)N1N=C(c2ccco2)CC1c1ccco1 (stereo not given) the results were PABP1 MLLE inh 7, eIF4H inh 54*, PABP polyA inh 31* and GRK2 inh 11.
Screening COc1ccc(NS(=O)(=O)c2ccc(N3CCOCC3)c(N)c2)cc1 returned PABP1 MLLE inh 1 and GRK2 inh 3.
For COc1ccc(/C=C/C(=O)OCC(=O)c2cc(C)ccc2C)cc1 the results were PABP1 MLLE inh -3.
For OC(c1cc(Cl)cc(Cl)c1)c1ncc(-c2cccc(F)c2)[nH]1 (stereo not given) the results were PABP1 MLLE inh 2.
Screening C[C@@H]1NC(=O)c2cc([N+](=O)[O-])cc(I)c2OCC[C@@H](C(N)=O)NC(=O)[C@H](CCCCN)NC1=O returned PABP1 MLLE inh -7, eIF4H inh 0, PERK inhibitor 1, PABP polyA inh 16 and GRK2 inh 0.
`O=C1Nc2ccccc2N(O)N1c1cc(-c2ccccc2Cl)no1` gave PABP1 MLLE inh 7, eIF4H inh -4, PERK inhibitor 3.2*, PABP polyA inh -5 and GRK2 inh 0.
Screening CCCN(C(=O)Cc1ccc(S(=O)(=O)N2CCOCC2)s1)c1c(N)n(Cc2ccccc2)c(=O)[nH]c1=O returned PABP1 MLLE inh -18, eIF4H inh 43, PABP polyA inh 19 and GRK2 inh 3.
For CCOc1ccc(C(Nc2ccc(C)cc2)P2(=O)OCCCO2)cc1 (stereo not given) the results were PABP1 MLLE inh 4, eIF4H inh 4, PERK inhibitor 1, PABP polyA inh -8 and GRK2 inh 0.
`O=C(Nc1ccccc1)N(C1=NCCC1)c1ccccc1` gave PABP1 MLLE inh -13, eIF4H inh -4, PERK inhibitor 1, PABP polyA inh -1 and GRK2 inh 1.
Screening FC(F)(F)c1ccc(Cl)c(-n2c(-c3cc(-c4ccco4)[nH]n3)n[nH]c2=S)c1 returned PABP1 MLLE inh -54, eIF4H inh inconclusive, PERK inhibitor 0, PABP polyA inh 33* and GRK2 inh 5.
Screening CC[n+]1ccc2cc(OC)c(OC)cc2c1Cc1ccc(OC)c(OC)c1 returned PABP1 MLLE inh -13, eIF4H inh 6, PERK inhibitor 0, PABP polyA inh 57* and GRK2 inh 0.
Screening CSCCC(NC(=O)c1ccco1)C(=O)NC1CCCCCC1 (stereo not given) returned PABP1 MLLE inh 9 and GRK2 inh 0.
